Measurements published in the supplement of paper PMC10105736.
A number with no mark means an inactive call.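 The calls were made as follows: active = MAPPIT score above the 99th percentile of random reference set scores in the same batch; inactive = at or below it.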

Assays:
Assay in all cases: MAPPIT interaction score (arbitrary units); higher = stronger binary interaction signal, active = hit call of the paper
Atg16 = conditions: MAPPIT configuration: N-C; pair source set: Lit-BM-16
Method: (§1)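 MAPPIT in HEK293T cells: Drosophila bait and prey ORFs (from the FlyBi ORF collection) were co-transfected in quadruplicate, with two wells stimulated by erythropoietin. Interaction-dependent JAK-STAT activation was read out with a STAT-responsive firefly luciferase reporter. Positive calls use the 99th percentile of random reference set (RRS) scores within each batch […]. Batches Dvs01 and Dvs02 used the N-N configuration and Dvs04 the N-C configuration. Pairs come from FlyBi screens, CuraGen, DPiM, Finley Y2H, Lit-BM-16, Lit-BS-16 and RRS.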

Ass = conditions: MAPPIT configuration: N-N; pair source set: Curagen_high_conf
Method: as §1

BEAF-32 = conditions: MAPPIT configuration: N-N; pair source set: screen_1
Method: as §1

Ald1 = conditions: pair source set: Lit-BM-16
Method: as §1

Arv1 = conditions: MAPPIT configuration: N-C; pair source set: RRS
Method: as §1

Arc2 = conditions: MAPPIT configuration: N-N; pair source set: screen_1
Method: as §1

Arc1 = conditions: MAPPIT configuration: N-N
Method: as §1

CG34382 = conditions: MAPPIT configuration: N-N; pair source set: Curagen_high_conf
Method: as §1

CG8441 = conditions: MAPPIT configuration: N-N; pair source set: Lit-BS-16
Method: as §1

Pbgd = conditions: MAPPIT configuration: N-N; pair source set: DPIM
Method: as §1
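Also: HEK293T cells with Epo stimulation, STAT-responsive firefly luciferase reporter, fold induction versus unstimulated cells divided by the larger fold induction of two negative controls lacking either bait or prey.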

B1: Atg5 (protein)
chain: MAHDREVLRMIWEGQIGICFQADRDEIVGIKPEPFYLMISRLSYLPLVTDKVRKYFSRYISAEHQDGAVWFDFNGTPLRLHYPIGVLYDLLHPEEDSTPWCLTIHFSKFPEDMLVKLNSKELLESHYMSCLKEADVLKHRGLVISAMQKKDHNQLWLGLVNEKFDQFWAVNRRLMEPYGDLESFKNIPLRIYTDDDFTYTQKLISPISVGGQKKSLADLMAELSTPVRRAVGCRTHGIDLHEETQLQWMSEHLSYPDNFLHLSVDYKDV
Q: For B1, which MAPPIT interaction score (Atg16) is on record?
A: Its MAPPIT interaction score is 2.6.

B2: Git (protein)
chain: MCFASSIIEAHRKLFIAPPDLDHSDPATPTISTRSKMPRGKSRLQTEVCGDCGAGDPSWASINRGILLCADCCSVHRSLGRHISIVKSLRQGNWEPSVLNFVNSLNAHGANSVWEHHLLDGSTNSTGGKHVPRWRKPTPKDALHPTKSDFIKAKHVNLTFVLKPSLQDDDDGNGSAGCLEQELSRQLHASVRTSNLETSLRFLVQGADPNYYHEDKLSTPLHMAAKFGQASQIEMLLIYGADVNALDGNGMTPLELARANNHNTIAERLLDAMYDVTDRIITFLGGKKPDHASGRHMIIPDANGADISEQLKIARGKLQLVPNKMFEELVMDLYDEVDRRECEAIWSTSTLNADHATVPFLPANPFLSATRNQGRQKLARFNRAEFTGLLTDVLVDAMRRQNMANLRPMDAPVAGHQSLQSLPYANNSMLLGSFEQGGHDPNLSDDEPIYDPVASDDDYAPVPPMAQQAIVHTPPRSANSHNEMETLRKQLNDYKSEINQLKNVVQMLSSENTQLKSKFSSASNNSVYDEPLRIDLSLSSPDTEHEPLSLPEGGTANGESGSSNDSSNQSTIKRPASMYERRLVPNVAKGNTDIRNTTSMYQMAGDGKPFGEEVKVRSDLVTRRLKELIRAMQPVPEDQKQSIAPHGELIRSAVTDLIALYANLPPNASDPSRETLKLLTRQNILIQHECENLQKAIEADDKQAIQKNTLEVRDCAFHIASAIKTLVLQFY
Q: Which MAPPIT interaction score (Ass) does the source give for B2 here?
A: The MAPPIT interaction score was -0.0648.

B3: Sry-delta (protein)
chain: MDTCFFCGAVDLSDTGSSSSMRYETLSAKVPSSQKTVSLVLTHLANCIQTQLDLKPGARLCPRCFQELSDYDTIMVNLMTTQKRLTTQLKGALKSEFEVPESGEDILVEEVEIPQSDVETDADAEADALFVELVKDQEESDTEIKREFVDEEEEEDDDDDDEFICEDVDVGDSEALYGKSSDGEDRPTKKRVKQECTTCGKVYNSWYQLQKHISEEHSKQPNHICPICGVIRRDEEYLELHMNLHEGKTEKQCRYCPKSFSRPVNTLRHMRMHWDKKKYQCEKCGLRFSQDNLLYNHRLRHEAEENPIICSICNVSFKSRKTFNHHTLIHKENRPRHYCSVCPKSFTERYTLKMHMKTHEGDVVYGVREEAPADEQQVVEELHVDVDESEAAVTVIMSDNDENSGFCLICNTNFENKKELEHHLQFDHDVVLK
Q: How did the MAPPIT interaction score (BEAF-32) turn out when B3 was run?
A: Its MAPPIT interaction score is 4.3 (active).

B4: Ald1 (protein)
chain: MTTYFNYPSKELQDELREIAQKIVAPGKGILAADESGPTMGKRLQDIGVENTEDNRRAYRQLLFSTDPKLAENISGVILFHETLYQKADDGTPFAEILKKKGIILGIKVDKGVVPLFGSEDEVTTQGLDDLAARCAQYKKDGCDFAKWRCVLKIGKNTPSYQSILENANVLARYASICQSQRIVPIVEPEVLPDGDHDLDRAQKVTETVLAAVYKALSDHHVYLEGTLLKPNMVTAGQSAKKNTPEEIALATVQALRRTVPAAVTGVTFLSGGQSEEEATVNLSAINNVPLIRPWALTFSYGRALQASVLRAWAGKKENIAAGQNELLKRAKANGDAAQGKYVAGSAGAGSGSLFVANHAY
Q: How did the MAPPIT interaction score (Ald1; MAPPIT configuration: N-C) turn out when B4 was run?
A: The MAPPIT interaction score was 1.2.

Q: What about the MAPPIT interaction score (Ald1; MAPPIT configuration: N-N) of the same binder?
A: Its MAPPIT interaction score is 4.7 (active).

B5: Drak (protein)
chain: MFTEKGIFPIGDGLLDVDADRLKGLLVSCPDINEIYEVEQTPFARGKFAAVRRAIHKNTGSHFAAKFLKRRRRAQSSDKEIKHEIAVLMLCEGEDNIVNLNAVHETRSDTALLLELATGGELQTILDNEECLTEAQARHCMREVLKALKFLHDRSIAHLDLKPQNILLAGERIEDGLKLCDFGISRVVCEGINVREMAGTPDYVAPEVLQYEPLSLLTDIWSVGVLTYVLLSGFSPFGGDTKQETFLNISQCALTFPDNLFGGVSPVAIDFIRRALRIKPNDRMNATGCLDHIWLKDDCSLDRQIYLQPQSDAEEEEEEDVDDDVEDEEEEEQVEEEEEETQNVEEPTTEAPQQQQQPVQQHQLAKSGQIHSKPTHNGHHRANSGGSISKIPIATSKLQSTPSSETTTAIHTLTSNSNGHVHKPTQIVTPTRRASDSDKENTYTATFVKKPVATIQLGSSNGIEDATVVATLTLFPDAPTTPKVIRKTPTGESNGSATSVKALVKKFQLEDSSGSAVARRSGGAVTSSSGLHSPTTTSVRLNSIRRASEPLTTVYKKQTSQNGCSSTSNPSSSPGSSPTTSGSTATLLIHSQRLGNSTAPASHCVAVPATATATSSASSSNSSSGKSTSAAHHLHHHHMHHHHHHHHHHVVIAAKNAAAVAATNNLSLDQGIIC
Q: How did the MAPPIT interaction score (Arv1) turn out when B5 was run?
A: Its MAPPIT interaction score is 2.34.

B6: Arc2 (protein)
chain: MTQMSDEQFRIFIETIKSLGPIKEEPPSKGSFSNCTVRFSGQRDHDAVDEFINAVETYKEVEGISDKDALKGLPLLFKSIAVVWWKGVRRDAKTWSDALQLLRDHFSPTKPSYQIYMEIFETKQSYDEVIDSFICKQRALLAKLPEGRHDEETELDFIYGLMQPKYRESIPRHEVKTFRELLDRGRTVERTRH
Q: How did the MAPPIT interaction score (Arc2) turn out when B6 was run?
A: The MAPPIT interaction score was 6.05 (active).

B7: Arc1 (protein)
chain: MAQLTQMTNEQLRELIEAVRAAAVGAAGSAAAAGGADASRGKGNFSACTHSFGGTRDHDVVEEFIGNIETYKDVEGISDENALKGISLLFYGMASTWWQGVRKEATTWKEAIALIREHFSPTKPAYQIYMEFFQNKQDDHDPIDTFVIQKRALLAQLPSGRHDEETELDLLFGLLNIKYRKHISRHSVHTFKDLLEQGRIIEHNNQEDEEQLATAKNTRGSKRTTRCTYCSFRGHTFDNCRKRQKDRQEEQHEE
Q: What does the source list for B7?
A: MAPPIT interaction score (Arc1; pair source set: screen_1): 4.55 (active); MAPPIT interaction score (Arc1; pair source set: screen_2): 3.68 (active); MAPPIT interaction score (CG34382): 0.00338; MAPPIT interaction score (CG8441): -0.34; MAPPIT interaction score (Pbgd): 0.22
